Pf growth 48h: inhibits P. falciparum growth in the first generation, 48 h; AID 504832; Potency, µM (titrated, usually from 28.7 µM), inactives show at the top dose activity change, negative = inhibition, hits mostly inhibitors; 5.9% of 310,000 active; P. falciparum luciferase growth in erythrocytes, 48 h; note: potency is the fitted concentration of half-maximal effect; % is set by controls: 0 for no effect and ±100 for the full control effect
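In quantitative HTS format, infected erythrocytes bearing luciferase-reporter parasites were treated for a single generation at 37 C. Luminescence after adding detection reagent served as the growth measure.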
Shiga inhibitor: blocks Shiga toxin action in Vero cells; Vero cells, Shiga toxin protein synthesis inhibition reporter; 9.2% of 290,000 active; inhibition, % at 38.7 µM; in the data active = inhibition mostly above about 28%, no sharp cut-off; inactive = mostly below about 43%; note: 0% is about no effect
HCMV inh: blocks human cytomegalovirus replication. activity change, negative = inhibition, % at 57.5 µM. 4.5% of 410,000 active. HFF cells, HCMV-luciferase reporter, 72 h; active compounds read low; in the data active = activity change below about -60%; inconclusive = no clear call, values can overlap the other calls; inactive = above about -39%; note: % is set by controls: 0 for no effect and ±100 for the full control effect
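Screen run at 2 compound doses on HFFs infected with reporter HCMV, MOI 1 PFU/cell. Luciferase activity from cell lysates at 72 h post infection gave inhibition relative to buffer-only and Salinomycin wells.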
Pf growth 96h: inhibits malaria parasite growth, 96 h | P. falciparum luciferase reporter growth, 96 h | Potency, µM (titrated, usually from 28.7 µM), without a hit: top-dose activity change, negative = inhibition, hits mostly inhibitors | 6.9% of 320,000 active | AID 504834; note: potency is the fitted concentration of half-maximal effect; % is set by controls: 0 for no effect and ±100 for the full control effect
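Erythrocytes infected with luciferase-expressing P. falciparum were dispensed at 2% hematocrit and 0.05% parasitemia (final), then incubated with compounds 96 hours at 37 C in 5% CO2. Luminescence after detection reagent addition reported growth.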
Cycloheximide cs: counter-screen for Shiga toxin inhibitors: cycloheximide protein synthesis inhibition; cell reporter, cycloheximide protein synthesis inhibition counterscreen; max response, %; 12% of 300,000 active; AID 2314; in the data active = max response mostly above about 13%, no sharp cut-off; inactive = mostly below about 14%; note: read at 38.3 µM for the half of the compounds with a filed dose; 0% is about no effect
An asterisk follows results filed as active; ? = inconclusive; . = no result shown; + = active, no number; ! = not active in a repeat. Rows were chosen to be rich in hits. Some 20% of all compounds tested hit in one or more screens of this group. Unless noted, calls come from the whole dose curve; as a rule, active = well fitted inhibition curve with a large enough effect; inconclusive = small, poorly fitted or top-dose-only effect, or another doubt; inactive = no such curve, though single readings can be large or run the other way.

SMILES	Pf growth 48h	Shiga inhibitor	HCMV inh	Pf growth 96h	Cycloheximide cs
Clc1cccc(N2CCN(c3c4c(nc5nncn35)CCC4)CC2)c1	.	.	-65*	.	.
CCN(CC)CC(=O)Nc1ccc(Oc2ccc(NC(=O)CN(CC)CC)cc2)cc1	?	2	-40	3%	7
COc1ccccc1Cn1nc(C(=O)O)c2ccccc2c1=O	29%	43*	24	47%	20*
CN1CCN(c2ccccc2NC(=O)c2cc(Br)ccc2Cl)CC1	?	-12	39	-3%	-5
CC(NC(=O)CN1CCc2ccccc21)c1ccccc1 (stereo not drawn)	-14%	-3	-4	?	-2
O=C(O)c1ccc(-c2nnc(-c3ccccc3)o2)cc1	.	42*	44	-19%	27*
COCCCNC(=S)NNC(=S)Nc1ccccc1	43%	40*	84	37%	27*
CCN(CC)CCCOC(=O)C1(c2ccccc2)CCCC1	-26%	12	-31	.	-2
COc1ccc(-c2nc(-c3ccccc3)c(-c3ccc(O)cc3)[nH]2)cc1	.	.	47	.	.
CCc1nnc(NC(=O)CSc2nccn2Cc2ccccc2)s1	.	.	10	.	.
Cc1cc(C)nc(Nc2nc(C(N)CCc3ccccc3)cs2)n1 (stereo not drawn)	.	.	67	.	.
Cn1c(CCN2CCOCC2)nc2cc(NC(=O)COc3ccccc3)ccc21	-10%	18	-27	4%	0
COc1ccc(CC(=O)N/N=C(\C)CC(=O)NCc2ccco2)cc1OC	4%	-14	16	15%	-2
O=C(Cc1cccs1)N1CCN(S(=O)(=O)c2cc(Cl)ccc2Cl)CC1	?	.	-24	5%	.
O=[N+]([O-])c1cc(S(=O)(=O)N2CCCC2)ccc1N/N=C1/CCCc2ccccc21	?	-3	18	?	-6
N#C/C(=C\c1ccc2c(c1)OCCO2)C(=O)NC1CCCCC1	15%	24	-22	-16%	39*
Cc1ccnc(-n2c(C)cc(/C=N/NC(=O)COc3cccc4cccnc34)c2C)c1	-19%	13	?	-11%	-2
CNC(=O)c1ccc(-c2cc3onc(-c4ccccc4)c3c(=O)n2C)cc1	.	.	-3	.	.
Cc1cc(OCc2cc(C(=O)N(C)C3CCOC3)no2)cc(C)c1Cl (stereo not drawn)	6%	78*	45	70%	49*
COc1ccc(-c2nc(N3CCN(S(=O)(=O)c4ccc(C)cc4)CC3)c3ccccc3n2)cc1	.	73	.	.	27*
COC(=O)C1=C(C)N(c2cccc(OC)c2)C(=O)/C1=C\c1ccco1	?	36	-26	?	17*
O=C(Nc1cc2c(cc1C(=O)O)OCCCO2)c1ccc(F)cc1F	69%	45	-17	83%	17*
Oc1ccc(Nc2nc(-c3ccccc3)nc3ccccc23)cc1	-5%	-6	.	-66%	-2
Cc1ccc(S(=O)(=O)N2CCOCC2)cc1NC(=O)C(c1ccc(Cl)cc1)C(C)C (stereo not drawn)	?	.	-22	?	.
COc1cc(OC)c(S(=O)(=O)Nc2ccc(C)cn2)cc1NC(C)=O	-2%	-9	-19	0%	-1
SMILES	Pf growth 48h	Shiga inhibitor	HCMV inh	Pf growth 96h	Cycloheximide cs
CC(C)(C)C(=O)Nc1nc2c(c(=O)[nH]1)CCCC2	9.3µM*	-2	-36	28%	13
CC(=O)Nc1ccc(NC(=O)CN2C(=O)CN(C)C(=O)c3ccccc32)cc1	.	.	8	.	.
CCCCN(C(C)=O)C1CC(=O)N(c2ccc(OCCC)cc2)C1=O (stereo not drawn)	0%	-7	-1	52%	0
Cc1n(Cc2ccccc2)c2ccccc2[n+]1Cc1ccccc1	1.3µM*	.	?	425%	-3
COc1cc(O)c(C(CCN2CCN(c3ccccc3)CC2)c2ccc3c(c2)OCO3)c(OC)c1 (stereo not drawn)	0.83µM*	4	7	0.33µM*	1
O=C(C1=C[C@@H](c2coc3ccccc3c2=O)C[C@@H](OCCCCO)O1)N1CCN(Cc2ccccc2)CC1	?	-17	-3	?	-2
Cc1ccc(S(=O)(=O)NC(=O)Nc2cc(C(C)(C)C)on2)cc1	9%	-10	55	10%	-1
CC1CCC(NC(=O)C2c3ccccc3C(=O)N2CCCN2CCOCC2)CC1 (stereo not drawn)	3%	11	-3	.	-3
COc1ccccc1/C=C1\SC(=S)N(CCC(=O)N2CCCCC2CCO)C1=O (stereo not drawn)	?	-2	-77*	?	-5
O=c1n(CC2CO2)c(=O)n(CC2CO2)c(=O)n1CC1CO1 (stereo not drawn)	9.5µM*	.	-62*	6µM*	.
Cc1ccnc(NS(=O)(=O)c2ccc(NC(=O)C3COc4ccccc4O3)cc2)n1 (stereo not drawn)	16%	-11	-7	31%	-1
COc1ccc2[nH]c(C(=O)O)c(CCN3C(=O)c4ccc(C(=O)O)cc4C3=O)c2c1	50%	24	106	38%	17*
CC1C(=O)N2CCCc3cc(S(=O)(=O)NCCc4ccccc4)cc1c32 (stereo not drawn)	-1%	-7	?	2.1µM*	-2
Cc1ccc(-n2c(=O)c3c4c(sc3n(Cc3cc(=O)n5cc(Cl)ccc5n3)c2=O)CCC4)cc1C	.	.	13	.	.
COc1cc(NS(=O)(=O)c2ccc(C(=O)O)cc2)c2nc(C)ccc2c1	.	-2	.	.	-2
C=CCc1cccc(CNc2nc3ccccc3n2CCC)c1O	12µM*	-30	-32	.	2
CCCC1CCC(c2ccc(C(=O)NN)cc2)CC1 (stereo not drawn)	-30%	-2	-79*	50%	2
CCCCCn1cc2c(c1-c1ccccc1Br)c(=O)n(C)c(=O)n2C	.	.	-3	.	.
Cc1nc(N2CCOCC2)c2c3c(sc2n1)CCC3	10µM*	-16	-2	?	-5
COc1cc2[nH]c(=O)n(CCC(=O)N3CCN(c4cc(Cl)ccc4C)CC3)c(=O)c2cc1OC	12µM*	8	-64*	0%	-2
CC1(C)CCN2CCC(C)(C)c3c(O)ccc1c32	?	-4	-91*	-47%	0
COC(=O)c1ccccc1NC(=O)c1ccc(F)cc1F	.	-7	.	.	10
O=C(O)c1ccccc1N=Cc1c(O)n(-c2nccs2)c(=O)c2ccccc12	7%	22	?	1%	-1
O=S(=O)(c1ccccc1Cl)N1CCCC1c1nc(-c2ccc(Cl)cc2)no1 (stereo not drawn)	0%	14	-68*	21%	0
CC(=O)N1CCN(C(=O)c2cccc(S(=O)(=O)N3CCN(c4ccccc4)CC3)c2)CC1	?	.	-37	-30%	.
Cc1ccc(NC(=O)Nc2ccccc2C(N)=O)cc1	50%	63*	-31	37%	29*
Cc1cc(C)c(C#N)c(SCc2nnc(-c3ccccc3[N+](=O)[O-])o2)n1	1%	70*	-95*	?	47*

Source: PubChem
